Measured values reported in PubChem BioAssay (Tox21).
Where “and” joins values, the source holds several entries; their conditions need not be identical. Equal entries are not always repeated. Results filed as inconclusive are left out. Where a structure was tested more than once in an assay, its records may differ in their call. Calls of active or inactive are those of the source. Unless noted, calls follow the shape of the full dose curve.

What was measured:
[1] = Nuclear factor erythroid 2-related factor 2/antioxidant responsive element (Nrf2/ARE) small molecule agonists: qHTS cell viability counter screen in human keratinocytes (AID 1919968; active = well fitted curve in the direction sought with a large enough effect in the repeat runs; an effect the other way counts as inactive or inconclusive; also: nearly all actives have a fitted effect of over 55% in size; also: potency is read from the fitted curve at half-maximal effect)
Outline: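 Measured as CellTiter-Fluor fluorescence, this readout tracks cytotoxicity in the same wells as the ARE-luciferase screen. HaCaT reporter cells (1,500/well) received compounds after a 5 h pre-incubation and were exposed for 23 h.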

[2] = Nuclear factor erythroid 2-related factor 2/antioxidant responsive element (Nrf2/ARE) small molecule agonists: luciferase reporter gene qHTS assay in human keratinocytes (AID 1919969); also: nearly all actives have a fitted effect of over 35% in size; also: potency is read from the fitted curve at half-maximal effect
[3] = molecular target: Gonadotropin-releasing hormone receptor (Homo sapiens) (UniProt P30968); test: Human gonadotropin-releasing hormone receptor (GnRHR) small molecule agonists, calcium flux assay in GnRHR-HEK293 cells (AID 1920063); also: nearly all actives have a fitted effect of over 35% in size
Gonadotropin-releasing hormone receptor (Homo sapiens), sequence (P30968 whole entry, looked up): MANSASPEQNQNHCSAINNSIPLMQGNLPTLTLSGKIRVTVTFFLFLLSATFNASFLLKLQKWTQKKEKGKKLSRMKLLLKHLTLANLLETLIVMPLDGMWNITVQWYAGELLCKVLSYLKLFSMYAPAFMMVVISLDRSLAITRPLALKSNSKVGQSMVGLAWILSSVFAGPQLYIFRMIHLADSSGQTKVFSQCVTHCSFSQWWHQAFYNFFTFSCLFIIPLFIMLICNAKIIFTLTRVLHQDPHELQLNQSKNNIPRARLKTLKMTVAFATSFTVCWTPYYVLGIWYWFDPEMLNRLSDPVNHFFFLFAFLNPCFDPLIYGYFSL
Outline: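 Fluorescence kinetics (480 nm excitation, 540 nm emission; 3 min, 1 s steps) report calcium mobilisation in human GnRHR-HEK293 cells in agonist mode. Dye incubation: 1 h, 37 C.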

[4] = molecular target: KiSS-1 receptor (Homo sapiens) (UniProt Q969F8); test: Human kisspeptin (KISS1R) small molecule agonists, calcium flux assay in KISS1R-HEK293 cells (AID 1920064; active = well fitted curve in the direction sought with a large enough effect in the repeat runs; an effect the other way counts as inactive or inconclusive)
KiSS-1 receptor (Homo sapiens), sequence (Q969F8 whole entry, looked up): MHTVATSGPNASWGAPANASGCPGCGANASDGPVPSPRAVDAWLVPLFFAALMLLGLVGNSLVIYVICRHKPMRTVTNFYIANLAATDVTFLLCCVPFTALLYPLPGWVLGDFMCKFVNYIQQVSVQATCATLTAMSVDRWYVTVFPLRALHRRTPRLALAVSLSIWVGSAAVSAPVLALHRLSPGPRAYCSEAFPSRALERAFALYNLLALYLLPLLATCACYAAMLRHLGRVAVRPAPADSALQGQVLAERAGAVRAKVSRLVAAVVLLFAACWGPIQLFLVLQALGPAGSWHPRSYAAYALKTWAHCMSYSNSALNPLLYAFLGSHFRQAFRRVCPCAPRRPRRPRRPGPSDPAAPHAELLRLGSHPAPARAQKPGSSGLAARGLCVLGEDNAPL
Outline: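 Measures KISS1R agonism through calcium-sensitive dye fluorescence in stably transfected HEK293 cells, read for 3 min after pin-tool compound delivery; 15-point titrations in triplicate.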

[5] = G protein-coupled receptor (GPCR) small molecule agonists, calcium flux assay: HEK293 wild type cell line counter screen (AID 1920065)
Outline: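 Readout: fluorescence at 480 nm excitation/540 nm emission, sampled at 1 s intervals for 3 min. Cells had been cultured 18 h, then dye-loaded 1 h at 37 C before compound or ATP addition.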

[6] = p53 small molecule agonists, cell-based qHTS assay with human liver microsomes (AID 1963577);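 also: p53 response element beta-lactamase reporter cells with liver microsomes plus NADPH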
Outline: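 Reporter activation was measured by LiveBLAzer fluorescence intensity in p53RE-bla cells, which had been exposed to compounds for 16 h at 37 C alongside 0.5 mg/mL human liver microsomes and 0.5 mg/mL NADPH (final concentrations).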

[7] = p53 small molecule agonists, cell-based qHTS assay with rat liver microsomes (AID 1963578)
Outline: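 Compound in DMSO added to p53RE-bla cells 5 h post-plating; rat microsomes/NADPH 0.5 mg/mL final; 16 h, 37 C; LiveBLAzer 2 h RT.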

[8] = p53 small molecule agonists, cell-based qHTS assay with rat liver microsomes: qHTS cell viability counter screen (AID 1963580); also: nearly all actives have a fitted effect of over 45% in size
Outline: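 Intracellular ATP, by CellTiter-Glo luminescence, defines viability. HCT-116 p53RE-bla cells, 4,000 per well, were compound-treated in the presence of rat liver microsomes and NADPH for 16 h at 37 C.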

[9] = p53 small molecule agonists, cell-based qHTS assay: qHTS cell viability counter screen (AID 1963581); also: nearly all actives have a fitted effect of over 45% in size
Outline: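 In the same plates used for the p53 bla reporter, HCT-116 cells given compounds for 16 h at 37 C received CellTiter-Glo; luminescence was recorded 30 min later at room temperature.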

[10] = p53 small molecule agonists, cell-based qHTS assay (AID 1963582; active = well fitted activation curve with a large enough effect in the signal ratio in the repeat runs, not every such curve was filed as active; the % refers to the signal ratio)
Outline: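 Compounds are pin-transferred in DMSO onto p53RE-bla cells and incubated 16 h at 37 C. The B/G FRET beta-lactamase substrate is then applied for 2 h at RT and fluorescence recorded.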

[11] = molecular target: 5-hydroxytryptamine receptor 2A (Homo sapiens) (UniProt P28223); test: 5-hydroxytryptamine receptor 2A (HTR2A) small molecule antagonists, cell-based qHTS assay (AID 1963586); also: nearly all actives have a fitted effect of over 45% in size
5-hydroxytryptamine receptor 2A (Homo sapiens), sequence (P28223 whole entry, looked up): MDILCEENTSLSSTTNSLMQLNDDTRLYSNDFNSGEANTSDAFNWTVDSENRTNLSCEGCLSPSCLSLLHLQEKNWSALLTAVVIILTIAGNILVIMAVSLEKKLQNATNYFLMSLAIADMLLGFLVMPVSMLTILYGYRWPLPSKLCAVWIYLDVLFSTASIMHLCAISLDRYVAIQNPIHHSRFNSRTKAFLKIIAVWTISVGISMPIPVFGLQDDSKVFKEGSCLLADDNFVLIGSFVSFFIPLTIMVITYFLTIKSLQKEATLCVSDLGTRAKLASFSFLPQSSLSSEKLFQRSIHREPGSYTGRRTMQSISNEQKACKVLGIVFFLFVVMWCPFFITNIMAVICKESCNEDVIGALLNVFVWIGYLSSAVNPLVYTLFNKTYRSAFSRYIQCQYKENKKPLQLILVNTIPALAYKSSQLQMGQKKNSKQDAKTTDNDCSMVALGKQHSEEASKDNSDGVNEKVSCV
Outline: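 Antagonist-mode intracellular calcium assay: DOI (4 nM) added after 5 min compound pre-incubation at room temperature to dye-loaded HTR2A-CHO cells. Fluorescence followed for 3 min, sampled every second.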

[12] = molecular target: 5-hydroxytryptamine receptor 2A (Homo sapiens) (UniProt P28223); test: 5-hydroxytryptamine receptor 2A (HTR2A) small molecule agonists, cell-based qHTS assay (AID 1963587); also: nearly all actives have a fitted effect of over 30% in size
Outline: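 Kinetic calcium-flux fluorescence (2 min, 1 sec intervals) after compound addition in agonist mode. HTR2A-CHO cells were cultured 18 h, then dye-loaded 1 h at 37 C.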

[13] = molecular target: Muscarinic acetylcholine receptor M1 (Homo sapiens) (UniProt P11229); test: Cholinergic receptor muscarinic 1 (CHRM1) small molecule antagonists, cell-based qHTS assay (AID 1963588); also: nearly all actives have a fitted effect of over 40% in size; also: potency is read from the fitted curve at half-maximal effect
Muscarinic acetylcholine receptor M1 (Homo sapiens), sequence (P11229 whole entry, looked up): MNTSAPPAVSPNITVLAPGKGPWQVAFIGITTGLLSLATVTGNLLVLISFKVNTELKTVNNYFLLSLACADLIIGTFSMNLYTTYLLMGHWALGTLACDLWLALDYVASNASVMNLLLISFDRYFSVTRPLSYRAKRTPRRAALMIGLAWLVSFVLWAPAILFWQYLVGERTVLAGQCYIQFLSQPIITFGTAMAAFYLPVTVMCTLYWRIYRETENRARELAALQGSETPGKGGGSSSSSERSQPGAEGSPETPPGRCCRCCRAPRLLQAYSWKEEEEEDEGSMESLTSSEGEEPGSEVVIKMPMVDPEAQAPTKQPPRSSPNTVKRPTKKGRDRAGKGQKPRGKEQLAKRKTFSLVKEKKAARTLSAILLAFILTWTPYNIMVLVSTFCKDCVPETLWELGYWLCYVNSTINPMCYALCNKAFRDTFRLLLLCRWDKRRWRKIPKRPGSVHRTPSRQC
Outline: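 CHRM1-CHO calcium-flux assay, antagonist mode. Cells were seeded 18 h, dye-loaded 1 h at 37 C and given compound for 5 min at RT, then acetylcholine was added at 50nM. FDSS fluorescence was read 3 min; 15 concentrations, three runs.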

[14] = molecular target: Muscarinic acetylcholine receptor M1 (Homo sapiens) (UniProt P11229); test: Cholinergic receptor muscarinic 1 (CHRM1) small molecule agonists, cell-based qHTS assay (AID 1963589); also: nearly all actives have a fitted effect of over 35% in size
Outline: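 Each compound was tested at 15 concentrations across three independent runs on dye-loaded CHO cells stably expressing human CHRM1, reading intracellular calcium fluorescence kinetically at 1 sec intervals.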

[15] = cAMP Responsive Elements (CRE) small molecule agonists, cell-based qHTS assay (AID 1963590)
Outline: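 Cell line: CRE-bla HEK 293T; medium DMEM/10% dialyzed FBS/0.1 mM NEAA/1 mM pyruvate/25 mM HEPES; 3 h compound exposure; beta-lactamase FRET readout after 2 h substrate loading at RT.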

[16] = cAMP Responsive Elements (CRE) small molecule antagonists, cell-based qHTS assay (AID 1963591; active = well fitted inhibition curve with a large enough effect in the signal ratio in the repeat runs, not every such curve was filed as active; the % refers to the signal ratio)
Outline: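 Inhibition of NKH477-driven (0.25 uM final) CRE-beta-lactamase signal in HEK293T cells, 3 h compound exposure at 37 °C, detected by FRET substrate fluorescence.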

[17] = molecular target: Beta-2 adrenergic receptor (Homo sapiens) (UniProt P07550); test: Adrenergic beta2 receptor (ADRB2) small molecule antagonists, cell-based qHTS assay (AID 1963592); also: nearly all actives have a fitted effect of over 50% in size; also: potency is read from the fitted curve at half-maximal effect
Beta-2 adrenergic receptor (Homo sapiens), sequence (P07550 whole entry, looked up): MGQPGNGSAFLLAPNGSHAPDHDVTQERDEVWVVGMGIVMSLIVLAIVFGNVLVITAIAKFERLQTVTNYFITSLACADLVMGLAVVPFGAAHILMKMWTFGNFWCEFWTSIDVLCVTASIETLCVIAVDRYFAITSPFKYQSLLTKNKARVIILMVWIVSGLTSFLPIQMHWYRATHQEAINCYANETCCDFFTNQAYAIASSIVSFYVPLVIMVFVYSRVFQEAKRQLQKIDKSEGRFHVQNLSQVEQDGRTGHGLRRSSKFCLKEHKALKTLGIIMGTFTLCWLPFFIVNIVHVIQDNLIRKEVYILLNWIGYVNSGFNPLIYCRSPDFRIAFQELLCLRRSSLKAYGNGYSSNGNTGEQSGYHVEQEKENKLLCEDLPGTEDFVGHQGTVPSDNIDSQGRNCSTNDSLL
Outline: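 Cells (CHO, stable ADRB2 overexpression) incubated 18-20hr at 37C; compounds added from DMSO; agonist mix (1nM isoproterenol, 100uM IBMX, 25uM Ro-20-1724) added; 0.5hr RT; d2-cAMP and anti-cAMP-cryptate added; 1hr RT; 665/615 nm read.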

[18] = molecular target: D(2) dopamine receptor (Homo sapiens) (UniProt P14416); test: Dopamine D2 receptor (DRD2) small molecule agonists, cell-based qHTS assay (AID 1963594); also: nearly all actives have a fitted effect of over 35% in size
D(2) dopamine receptor (Homo sapiens), sequence (P14416 whole entry, looked up): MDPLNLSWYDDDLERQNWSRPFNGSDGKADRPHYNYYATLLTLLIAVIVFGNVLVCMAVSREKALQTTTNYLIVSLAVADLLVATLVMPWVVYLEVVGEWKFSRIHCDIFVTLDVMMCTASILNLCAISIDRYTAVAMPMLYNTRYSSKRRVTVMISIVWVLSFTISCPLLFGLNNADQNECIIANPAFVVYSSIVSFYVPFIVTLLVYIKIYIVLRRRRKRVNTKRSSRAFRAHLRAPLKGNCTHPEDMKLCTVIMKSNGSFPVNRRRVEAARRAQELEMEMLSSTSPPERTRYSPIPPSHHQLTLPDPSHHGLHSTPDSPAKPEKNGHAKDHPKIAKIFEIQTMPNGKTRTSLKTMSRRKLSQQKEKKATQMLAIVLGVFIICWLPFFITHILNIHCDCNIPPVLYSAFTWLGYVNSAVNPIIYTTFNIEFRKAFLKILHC
Outline: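 cAMP accumulation in DRD2-HEK293 cells measured by HTRF after 1 h detection; compounds added 10 min before NKH477 (200nM […]) forskolin-analogue stimulation, 30 min at room temperature, with Ro20-1724 present at 0.1 mM final.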

[19] = molecular target: D(2) dopamine receptor (Homo sapiens) (UniProt P14416); test: Dopamine D2 receptor (DRD2) small molecule antagonists, cell-based qHTS assay (AID 1963595; active = well fitted inhibition curve with a large enough effect in the signal ratio in the repeat runs, with a control signal flat; the % refers to the signal ratio; also: potency is read from the fitted curve at half-maximal effect)
Outline: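 Stable D2 receptor HEK293 line, 24 h after seeding. Compound preincubated 10 min, then quinpirole (12 nM) with forskolin analogue NKH477 (200 nM), 30 min, room temperature. Detection by time-resolved FRET of cAMP.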

[20] = p53 small molecule agonists, cell-based qHTS assay with human liver microsomes: qHTS cell viability counter screen (AID 1963579); also: nearly all actives have a fitted effect of over 45% in size
Outline: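 HLM-supplemented (0.5 mg/mL final) and NADPH-supplemented (0.5 mg/mL final) p53RE-bla cultures, 4,000 cells per well, were dosed with compounds in DMSO for 16 h at 37 C; luminescent ATP detection (CellTiter-Glo, 30 min, room temperature) quantified surviving cells.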

Measured: Potency

C=CC(=O)OCCCCCC(C)C
not listed: [20]
inactive: all other assays above

Cl/C=C/CCl
not listed: [8]
inactive: all other assays above

CC(C)(C1CCC(O)CC1)C1CCC(O)CC1 (stereo unspecified)
not listed: [8] | [10] | [14] | [15]
inactive: all other assays above

CC(C)(C)C(O)(CCc1ccc(Cl)cc1)Cn1cncn1 (stereo unspecified)
not listed: [8] | [10] | [11] | [13] | [16]
inactive: all other assays above

O=c1oc2ccccc2c(O)c1C(CC(O)c1ccc(-c2ccc(Br)cc2)cc1)c1ccccc1 (stereo unspecified)
active: [13] 25.1 µM
not listed: [8] | [9] | [10] | [15] | [16]
inactive: all other assays above

Oc1ccc(-c2ccccc2)cc1
60.3 µM (active) and inactive: [17]
active: [2] 61.1 µM
not listed: [8] | [11] | [12]
inactive: all other assays above

CC(C)NC(=O)N1CC(=O)N(c2cc(Cl)cc(Cl)c2)C1=O
not listed: [8] | [11] | [12] | [15] | [19]
inactive: all other assays above

Nc1nc(=S)[nH][nH]1
not listed: [8] | [13]
inactive: all other assays above

c1ccc(-c2ccccc2)cc1
not listed: [20]
inactive: all other assays above

CC(C)(O)C#N
not listed: [8]
inactive: all other assays above

COc1ccc(C(CN(C)C)C2(O)CCCCC2)cc1 (stereo unspecified)
not listed: [8] | [11] | [12] | [13] | [14] | [16]
inactive: all other assays above

CCC(C)n1c(=O)[nH]c(C)c(Br)c1=O (stereo unspecified)
not listed: [16] | [18] | [20]
inactive: all other assays above

C(=NC1CCCCC1)=NC1CCCCC1
active: [1] 54.8 µM | [2] 30.6 µM
not listed: [10] | [17] | [20]
inactive: all other assays above

Cc1cc(N=Nc2ccccc2C)ccc1N
54.5 µM (active) and inactive: [1]
not listed: [12] | [15] | [16] | [20]
inactive: all other assays above

C=COCCCl
not listed: [20]
inactive: all other assays above

CCCCN(CCCC)N=O
not listed: [10] | [13] | [14] | [19] | [20]
inactive: all other assays above

N#Cc1ccccc1Cl
not listed: [8] | [9] | [15] | [20]
inactive: all other assays above

C/C(=N\NC(=O)Nc1cc(F)cc(F)c1)c1ncccc1C(=O)O
not listed: [11] | [15] | [19] | [20]
inactive: all other assays above

CCCCC(CC)COC(=O)c1ccc(C(=O)OCC(CC)CCCC)c(C(=O)OCC(CC)CCCC)c1 (stereo unspecified)
not listed: [20]
inactive: all other assays above

CCCCOC(=O)c1ccccc1C(=O)O
not listed: [11] | [12] | [13] | [17] | [20]
inactive: all other assays above

CC[N+]1(CC)CCC(OC(=O)C(O)(c2ccccc2)c2ccccc2)C1 (stereo unspecified)
active: [13] 0.0023 µM
not listed: [9] | [20]
inactive: all other assays above

CCOP(=S)(OCC)SCSc1cc(Cl)ccc1Cl
not listed: [12] | [19] | [20]
inactive: all other assays above

C=CC(=O)OCC(CC)(COC(=O)C=C)COC(=O)C=C
inactive and 48.6 µM (active): [19]
active: [1] 6.28 µM and 12.2 µM | [2] 2.8 µM and 6.11 µM
inactive: [3] | [4] | [5] | [6] | [7] | [11] | [12] | [13] | [18]

CCOC(=O)CP(=O)(OCC)OCC
not listed: [20]
inactive: all other assays above

N#CCCCl
not listed: [20]
inactive: all other assays above

CC1=C2[C@H]3OC(=O)[C@@H](C)[C@@H]3CC[C@@]2(C)C=CC1=O
not listed: [20]
inactive: all other assays above

CCCCC(CC)C(=O)Cl (stereo unspecified)
not listed: [12] | [14] | [20]
inactive: all other assays above

Cc1ccc([N+](=O)[O-])cc1
not listed: [10] | [20]
inactive: all other assays above

O=C(O)c1nc(Cl)ccc1Cl
not listed: [15] | [20]
inactive: all other assays above

CN(C)P(=O)(N(C)C)N(C)C
not listed: [20]
inactive: all other assays above

CCCCOC(=O)CCC(=O)OCCCC
not listed: [20]
inactive: all other assays above
